# From article PMC7862700, “An all-to-all approach to the identification of sequence-specific readers for epigenetic DNA modifications on cytosine”
# What was measured:
# Test in all cases: DAPPL (digital affinity profiling via proximity ligation, sequencing); 10 mM Tris-HCl pH 7.5, 50 mM NaCl, 1 mM DTT, 4% glycerol, room temperature, 30 min; GST-TFs on glutathione beads, 16-mer random dsDNA library, 0.1% formaldehyde crosslink after washing; high values mean tight binding
# Conditions in all cases: protein: recombinant; tags: N-terminal GST; dsDNA, one strand shown
# ELK1 = target: T1, ELK1 (Homo sapiens, UniProt P19419 1-428)
# T1 sequence: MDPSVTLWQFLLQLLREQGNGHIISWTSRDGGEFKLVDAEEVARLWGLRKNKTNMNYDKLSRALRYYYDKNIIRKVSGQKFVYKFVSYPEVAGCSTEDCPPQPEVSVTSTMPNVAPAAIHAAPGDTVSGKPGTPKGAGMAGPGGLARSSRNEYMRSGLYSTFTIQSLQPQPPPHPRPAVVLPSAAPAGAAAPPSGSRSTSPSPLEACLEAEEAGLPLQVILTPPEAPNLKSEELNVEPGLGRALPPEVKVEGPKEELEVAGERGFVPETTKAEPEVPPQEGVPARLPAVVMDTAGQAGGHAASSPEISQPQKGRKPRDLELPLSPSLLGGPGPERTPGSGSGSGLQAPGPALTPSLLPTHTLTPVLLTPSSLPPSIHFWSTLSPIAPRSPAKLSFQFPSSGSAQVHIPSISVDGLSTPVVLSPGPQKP
# Summary of the method: (§1)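 After expression in yeast as GST fusions, human transcription factors were bound to glutathione beads, DNA-barcoded and mixed with a tag-only sample. The pools were incubated with 200 nmole of a 16-mer random double-stranded DNA library in Tris/NaCl/DTT/glycerol buffer (30 min, room temperature), washed and crosslinked with 0.1% formaldehyde. Proximity ligation with BsaI/T4 ligase ran for 1 h at 37 °C, before PCR amplification and sequencing on an Illumina NextSeq500. Binding signal is a hexamer's read frequency for a factor divided by its frequency for the tag-only sample.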
# GABPA = target: T2, GABPA (Homo sapiens, UniProt Q06546 1-454)
# T2 sequence: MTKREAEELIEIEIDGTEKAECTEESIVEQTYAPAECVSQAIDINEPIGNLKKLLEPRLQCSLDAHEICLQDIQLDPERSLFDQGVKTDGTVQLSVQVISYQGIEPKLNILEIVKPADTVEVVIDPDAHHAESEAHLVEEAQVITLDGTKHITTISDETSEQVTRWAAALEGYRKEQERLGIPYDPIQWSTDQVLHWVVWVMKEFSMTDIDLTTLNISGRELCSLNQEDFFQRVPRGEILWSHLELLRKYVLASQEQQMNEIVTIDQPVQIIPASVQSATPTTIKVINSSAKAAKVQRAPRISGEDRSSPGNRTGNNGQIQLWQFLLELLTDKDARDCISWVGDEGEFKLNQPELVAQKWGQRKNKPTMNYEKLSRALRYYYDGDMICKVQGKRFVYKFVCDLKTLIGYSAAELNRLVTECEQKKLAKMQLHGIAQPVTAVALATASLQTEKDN
# Summary of the method: as §1
# EHF = target: T3, EHF (Homo sapiens, UniProt Q9NZC4 1-300)
# T3 sequence: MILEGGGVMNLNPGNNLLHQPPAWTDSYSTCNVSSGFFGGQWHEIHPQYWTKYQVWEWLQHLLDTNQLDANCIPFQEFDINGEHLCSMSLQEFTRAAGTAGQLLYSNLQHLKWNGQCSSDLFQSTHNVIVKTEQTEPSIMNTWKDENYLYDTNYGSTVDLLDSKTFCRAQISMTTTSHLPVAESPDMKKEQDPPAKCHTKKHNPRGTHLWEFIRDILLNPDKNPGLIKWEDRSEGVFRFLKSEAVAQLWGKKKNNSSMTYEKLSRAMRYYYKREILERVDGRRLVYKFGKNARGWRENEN
# Summary of the method: as §1
# ELK3 = target: T4, ELK3 (Homo sapiens, UniProt P41970 1-407)
# T4 sequence: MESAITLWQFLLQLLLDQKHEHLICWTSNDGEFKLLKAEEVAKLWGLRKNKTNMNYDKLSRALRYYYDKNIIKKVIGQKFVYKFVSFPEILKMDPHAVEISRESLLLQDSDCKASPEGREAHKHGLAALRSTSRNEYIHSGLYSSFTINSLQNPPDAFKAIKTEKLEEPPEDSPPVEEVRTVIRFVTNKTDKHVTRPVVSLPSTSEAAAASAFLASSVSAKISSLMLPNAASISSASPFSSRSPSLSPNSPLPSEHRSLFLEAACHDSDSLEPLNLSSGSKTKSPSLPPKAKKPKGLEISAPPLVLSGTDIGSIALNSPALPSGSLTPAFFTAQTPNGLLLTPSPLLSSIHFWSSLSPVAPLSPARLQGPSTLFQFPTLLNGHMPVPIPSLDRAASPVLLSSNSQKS
# Summary of the method: as §1
# ETV5 = ETV5 (Homo sapiens, UniProt P41161 1-510)
# Sequence of ETV5 (P41161 whole entry): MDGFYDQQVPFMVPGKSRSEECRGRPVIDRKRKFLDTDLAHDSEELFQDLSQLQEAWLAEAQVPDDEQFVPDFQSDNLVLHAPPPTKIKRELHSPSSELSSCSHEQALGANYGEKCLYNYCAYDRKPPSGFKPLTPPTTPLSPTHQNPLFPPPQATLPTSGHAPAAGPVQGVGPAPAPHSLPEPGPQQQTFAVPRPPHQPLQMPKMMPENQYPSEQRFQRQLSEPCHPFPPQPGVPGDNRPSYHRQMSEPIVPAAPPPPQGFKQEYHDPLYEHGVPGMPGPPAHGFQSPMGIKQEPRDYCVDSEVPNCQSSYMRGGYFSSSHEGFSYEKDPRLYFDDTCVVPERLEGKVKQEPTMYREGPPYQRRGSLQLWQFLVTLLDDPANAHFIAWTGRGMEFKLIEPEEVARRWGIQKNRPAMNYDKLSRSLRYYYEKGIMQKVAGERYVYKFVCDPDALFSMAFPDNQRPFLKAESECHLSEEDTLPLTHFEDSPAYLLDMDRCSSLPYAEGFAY
# Summary of the method: as §1
# SPIC = target: T5, SPIC (Homo sapiens, UniProt Q8N5J4 1-248)
# T5 sequence: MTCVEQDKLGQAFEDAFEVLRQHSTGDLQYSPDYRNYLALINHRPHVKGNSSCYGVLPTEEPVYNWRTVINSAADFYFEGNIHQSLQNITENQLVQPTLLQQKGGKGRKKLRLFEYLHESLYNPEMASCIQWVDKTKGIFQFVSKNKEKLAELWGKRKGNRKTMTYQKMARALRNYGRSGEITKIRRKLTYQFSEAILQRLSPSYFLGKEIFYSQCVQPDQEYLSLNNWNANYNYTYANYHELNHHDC
# Summary of the method: as §1
# ELK4 = target: T6, ELK4 (Homo sapiens, UniProt P28324-2 1-405)
# T6 sequence: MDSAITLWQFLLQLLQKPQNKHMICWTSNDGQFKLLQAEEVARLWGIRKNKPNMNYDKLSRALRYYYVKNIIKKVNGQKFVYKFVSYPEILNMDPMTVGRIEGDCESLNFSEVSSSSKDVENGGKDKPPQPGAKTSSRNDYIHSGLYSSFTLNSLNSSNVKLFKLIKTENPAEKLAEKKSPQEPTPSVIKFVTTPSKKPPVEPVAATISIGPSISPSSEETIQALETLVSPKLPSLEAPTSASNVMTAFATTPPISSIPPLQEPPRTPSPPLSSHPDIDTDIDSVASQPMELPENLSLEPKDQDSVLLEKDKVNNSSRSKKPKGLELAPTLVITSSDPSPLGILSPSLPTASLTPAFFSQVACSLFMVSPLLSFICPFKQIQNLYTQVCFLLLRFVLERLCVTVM
# Summary of the method: as §1
# ELF3 = target: T7, ELF3 (Homo sapiens, UniProt P78545 1-371)
# T7 sequence: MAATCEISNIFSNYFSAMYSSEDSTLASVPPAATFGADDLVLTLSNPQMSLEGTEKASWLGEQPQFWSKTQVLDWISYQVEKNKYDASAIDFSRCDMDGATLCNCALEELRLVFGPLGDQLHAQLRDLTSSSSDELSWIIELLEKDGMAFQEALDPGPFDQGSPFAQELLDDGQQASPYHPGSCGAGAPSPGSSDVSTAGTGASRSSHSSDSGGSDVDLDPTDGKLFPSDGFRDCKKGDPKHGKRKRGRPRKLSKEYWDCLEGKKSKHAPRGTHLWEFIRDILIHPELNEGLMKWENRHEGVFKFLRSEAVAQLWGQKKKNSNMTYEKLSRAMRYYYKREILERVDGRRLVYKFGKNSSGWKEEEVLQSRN
# Summary of the method: as §1
# ETV1 = ETV1 (Homo sapiens, UniProt P50549 1-477)
# Sequence of ETV1 (P50549 whole entry): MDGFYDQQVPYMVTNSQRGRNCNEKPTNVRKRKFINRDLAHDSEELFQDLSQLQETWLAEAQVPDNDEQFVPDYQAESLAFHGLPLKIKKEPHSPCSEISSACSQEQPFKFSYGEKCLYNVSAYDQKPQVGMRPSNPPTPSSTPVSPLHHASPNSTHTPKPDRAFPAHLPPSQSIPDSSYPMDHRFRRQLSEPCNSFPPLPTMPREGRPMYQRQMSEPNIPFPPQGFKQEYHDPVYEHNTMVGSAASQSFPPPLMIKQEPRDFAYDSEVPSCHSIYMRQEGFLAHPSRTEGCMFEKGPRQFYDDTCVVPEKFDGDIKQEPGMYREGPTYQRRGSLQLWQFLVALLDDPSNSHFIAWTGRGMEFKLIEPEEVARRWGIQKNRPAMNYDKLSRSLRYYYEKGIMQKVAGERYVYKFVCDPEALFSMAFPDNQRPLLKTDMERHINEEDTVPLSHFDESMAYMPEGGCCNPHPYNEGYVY
# Summary of the method: as §1
# ERF = target: T8, ERF (Homo sapiens, UniProt P50548 1-548)
# T8 sequence: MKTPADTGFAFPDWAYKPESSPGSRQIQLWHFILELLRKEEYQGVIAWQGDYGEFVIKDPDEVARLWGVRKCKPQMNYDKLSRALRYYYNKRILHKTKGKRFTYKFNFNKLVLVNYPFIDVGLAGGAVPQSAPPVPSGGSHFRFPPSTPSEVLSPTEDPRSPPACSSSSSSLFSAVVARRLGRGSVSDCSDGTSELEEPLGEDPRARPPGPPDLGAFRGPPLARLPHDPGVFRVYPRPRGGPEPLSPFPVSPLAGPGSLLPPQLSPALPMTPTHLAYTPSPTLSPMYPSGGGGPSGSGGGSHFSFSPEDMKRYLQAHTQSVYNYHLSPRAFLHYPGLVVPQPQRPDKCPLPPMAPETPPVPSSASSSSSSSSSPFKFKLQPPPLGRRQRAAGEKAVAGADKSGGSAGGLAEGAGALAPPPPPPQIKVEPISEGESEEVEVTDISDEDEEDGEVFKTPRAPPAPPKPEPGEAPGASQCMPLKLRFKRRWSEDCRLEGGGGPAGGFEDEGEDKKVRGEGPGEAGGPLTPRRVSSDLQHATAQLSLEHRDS
# Summary of the method: as §1
# ETS2 = target: T9, ETS2 (Homo sapiens, UniProt P15036 1-469)
# T9 sequence: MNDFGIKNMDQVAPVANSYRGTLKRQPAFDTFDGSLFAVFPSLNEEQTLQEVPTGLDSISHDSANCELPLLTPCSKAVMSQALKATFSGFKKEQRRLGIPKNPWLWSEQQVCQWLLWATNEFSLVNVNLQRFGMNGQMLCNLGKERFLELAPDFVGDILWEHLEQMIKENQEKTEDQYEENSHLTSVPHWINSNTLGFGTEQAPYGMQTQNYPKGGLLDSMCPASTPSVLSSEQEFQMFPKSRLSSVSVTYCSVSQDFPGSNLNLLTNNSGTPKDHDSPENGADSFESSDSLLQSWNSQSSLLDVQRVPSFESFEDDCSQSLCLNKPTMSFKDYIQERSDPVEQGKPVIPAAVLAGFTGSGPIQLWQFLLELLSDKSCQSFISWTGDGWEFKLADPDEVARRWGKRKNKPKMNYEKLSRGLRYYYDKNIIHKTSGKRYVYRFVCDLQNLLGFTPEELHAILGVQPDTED
# Summary of the method: as §1
# SPDEF = target: T10, SPDEF (Homo sapiens, UniProt O95238 1-335)
# T10 sequence: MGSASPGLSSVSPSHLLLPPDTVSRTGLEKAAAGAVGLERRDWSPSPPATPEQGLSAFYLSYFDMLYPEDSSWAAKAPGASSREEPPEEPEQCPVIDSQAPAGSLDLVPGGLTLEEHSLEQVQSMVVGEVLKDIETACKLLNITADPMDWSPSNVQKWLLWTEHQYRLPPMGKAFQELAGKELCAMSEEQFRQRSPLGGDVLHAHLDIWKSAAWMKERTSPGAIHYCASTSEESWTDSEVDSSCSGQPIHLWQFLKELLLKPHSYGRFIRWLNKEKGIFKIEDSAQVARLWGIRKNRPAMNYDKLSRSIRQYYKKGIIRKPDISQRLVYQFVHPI
# Summary of the method: as §1
sequence,measurement,setting,value
AGCCAC,binding signal,ELK1,"1.04 fold enrichment (6-mer frequency, TF over GST control)"
same,binding signal,GABPA,"1.01 fold enrichment (6-mer frequency, TF over GST control)"
same,binding signal,EHF,"1.05 fold enrichment (6-mer frequency, TF over GST control)"
same,binding signal,ELK3,"1.11 fold enrichment (6-mer frequency, TF over GST control)"
same,binding signal,ETV5,"1.01 fold enrichment (6-mer frequency, TF over GST control)"
same,binding signal,SPIC,"1.03 fold enrichment (6-mer frequency, TF over GST control)"
same,binding signal,ELK4,"1.03 fold enrichment (6-mer frequency, TF over GST control)"
same,binding signal,ELF3,"1.06 fold enrichment (6-mer frequency, TF over GST control)"
same,binding signal,ETV1,"1.04 fold enrichment (6-mer frequency, TF over GST control)"
same,binding signal,ERF,"1.01 fold enrichment (6-mer frequency, TF over GST control)"
same,binding signal,ETS2,"1.05 fold enrichment (6-mer frequency, TF over GST control)"
same,binding signal,SPDEF,"1.05 fold enrichment (6-mer frequency, TF over GST control)"
